This note sets out measurements from PubChem BioAssay.

Experiment [1] in a line: inhibitors of CD8+ T cell-vesicle binding, pilot screen, LFA-1/ICAM-1 modulator project, MLPCN validation set, flow cytometry (AID 2523;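 active means response below a set limit, under 55% cells CD8-positive and vesicle-bound, and CD8 cells' 90th-percentile brightness under 279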;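 on vesicle binding response: mean PE anti-B7-1 fluorescence of CD8+ cells relative to row control; 100% = QL9-loaded vesicles with DMSO vehicle in the same plate row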). The note with it: 2C mouse CD8+ T cells, at 7 µM, stronger effect = lower value; double positive events: measured here: CD8+/vesicle+ event percentage.
Experiment [2] deals with Integrin beta-1 (Homo sapiens) + Integrin alpha-4 (Homo sapiens) (UniProt P13612+P05556). Put plainly: inhibition of HUTS-21 binding to VLA-4, pilot screen, VLA-4 allosteric modulator project, U937 cells, HUTS-21 mAb, flow cytometry, validation set (AID 2674;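 active means inhibition above 50%, about 3 SD of the validation set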;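 further: antibody binding induced by the VLA-4 ligand LDV present at three times its Kd; 0% = LDV ligand with antibody and no compound and 100% = antibody without LDV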). The settings on record: HUTS-21 LIBS mAb binding, at 6.7 µM, stronger effect = higher value, binding induced by LDV ligand.
Integrin beta-1 (Homo sapiens) + Integrin alpha-4 (Homo sapiens), sequence (P05556 whole entry, looked up): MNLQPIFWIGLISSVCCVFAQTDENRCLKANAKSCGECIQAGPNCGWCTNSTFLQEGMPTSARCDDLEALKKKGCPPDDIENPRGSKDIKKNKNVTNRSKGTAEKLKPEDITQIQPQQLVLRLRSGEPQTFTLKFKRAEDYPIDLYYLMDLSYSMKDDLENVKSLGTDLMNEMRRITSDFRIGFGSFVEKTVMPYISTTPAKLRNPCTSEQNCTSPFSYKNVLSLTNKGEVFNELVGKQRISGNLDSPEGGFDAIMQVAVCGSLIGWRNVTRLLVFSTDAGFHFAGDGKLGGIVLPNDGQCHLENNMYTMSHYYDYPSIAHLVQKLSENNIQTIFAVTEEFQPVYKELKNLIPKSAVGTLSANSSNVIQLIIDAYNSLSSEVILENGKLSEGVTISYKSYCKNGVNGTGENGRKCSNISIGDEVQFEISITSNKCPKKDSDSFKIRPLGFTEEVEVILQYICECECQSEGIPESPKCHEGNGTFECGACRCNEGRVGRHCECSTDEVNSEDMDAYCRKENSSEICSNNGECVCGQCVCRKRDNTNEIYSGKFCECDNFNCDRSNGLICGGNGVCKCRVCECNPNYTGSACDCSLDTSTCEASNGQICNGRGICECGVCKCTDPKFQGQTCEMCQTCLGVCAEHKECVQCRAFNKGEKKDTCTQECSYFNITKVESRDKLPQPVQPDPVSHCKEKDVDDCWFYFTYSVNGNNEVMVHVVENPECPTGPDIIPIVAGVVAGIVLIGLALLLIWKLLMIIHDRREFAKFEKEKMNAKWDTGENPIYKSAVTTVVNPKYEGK
Integrin beta-1 (Homo sapiens) + Integrin alpha-4 (Homo sapiens), sequence (P13612 whole entry, looked up): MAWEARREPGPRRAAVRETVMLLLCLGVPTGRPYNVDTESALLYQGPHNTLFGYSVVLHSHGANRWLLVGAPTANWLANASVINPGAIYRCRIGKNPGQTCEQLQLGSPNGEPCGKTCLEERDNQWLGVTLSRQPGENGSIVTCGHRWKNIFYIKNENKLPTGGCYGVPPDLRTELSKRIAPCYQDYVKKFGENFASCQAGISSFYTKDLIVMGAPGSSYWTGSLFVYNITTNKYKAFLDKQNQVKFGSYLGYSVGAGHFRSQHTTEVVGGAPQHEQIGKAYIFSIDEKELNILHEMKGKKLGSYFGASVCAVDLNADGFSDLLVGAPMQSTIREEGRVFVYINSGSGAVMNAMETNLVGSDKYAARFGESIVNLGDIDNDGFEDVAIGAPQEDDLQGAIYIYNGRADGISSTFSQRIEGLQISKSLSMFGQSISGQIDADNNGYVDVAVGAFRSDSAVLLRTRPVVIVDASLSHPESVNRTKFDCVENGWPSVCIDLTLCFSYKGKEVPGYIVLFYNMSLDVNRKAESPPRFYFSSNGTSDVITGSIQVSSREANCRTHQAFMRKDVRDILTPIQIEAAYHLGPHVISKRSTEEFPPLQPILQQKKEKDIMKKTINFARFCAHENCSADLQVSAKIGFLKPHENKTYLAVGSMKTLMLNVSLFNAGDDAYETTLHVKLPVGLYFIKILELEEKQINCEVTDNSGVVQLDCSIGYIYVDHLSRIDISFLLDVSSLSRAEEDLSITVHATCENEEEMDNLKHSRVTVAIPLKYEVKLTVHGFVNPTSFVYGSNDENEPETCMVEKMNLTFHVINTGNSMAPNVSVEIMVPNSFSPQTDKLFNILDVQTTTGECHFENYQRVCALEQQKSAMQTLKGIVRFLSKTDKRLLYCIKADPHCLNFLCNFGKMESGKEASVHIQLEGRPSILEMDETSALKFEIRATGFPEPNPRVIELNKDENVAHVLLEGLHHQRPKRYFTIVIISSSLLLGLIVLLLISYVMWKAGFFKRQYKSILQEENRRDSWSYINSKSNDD
Experiment [3] in a line: superoxide lowering in aged yeast cells, pilot screen, validation compound set (AID 2706;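 active means superoxide response below 65% of plate, a cut near 3 SD across the whole screen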;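 further: yeast exposed to compound for one week at 30 degrees C before staining; 100% = mean of all compound wells on the same plate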). The settings on record: S. cerevisiae aging, superoxide DHE fluorescence; at 10 µM, stronger effect = lower value.
The target of experiment [4] is Beta-adrenergic receptor kinase 1 (Homo sapiens) (UniProt P25098). Put plainly: GRK2 binders displacing RNA aptamer, biochemical, validation, human GRK2, bead flow cytometry (AID 488806;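 active means aptamer binding inhibition above 30%, about 3 SD of noise from non-fluorescent compounds; inactive means inhibition at or below 30%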). The note with it: bead-bound GRK2, FAM-aptamer displacement, at 10 µM, stronger effect = higher value.
Beta-adrenergic receptor kinase 1 (Homo sapiens), sequence (P25098 whole entry, looked up): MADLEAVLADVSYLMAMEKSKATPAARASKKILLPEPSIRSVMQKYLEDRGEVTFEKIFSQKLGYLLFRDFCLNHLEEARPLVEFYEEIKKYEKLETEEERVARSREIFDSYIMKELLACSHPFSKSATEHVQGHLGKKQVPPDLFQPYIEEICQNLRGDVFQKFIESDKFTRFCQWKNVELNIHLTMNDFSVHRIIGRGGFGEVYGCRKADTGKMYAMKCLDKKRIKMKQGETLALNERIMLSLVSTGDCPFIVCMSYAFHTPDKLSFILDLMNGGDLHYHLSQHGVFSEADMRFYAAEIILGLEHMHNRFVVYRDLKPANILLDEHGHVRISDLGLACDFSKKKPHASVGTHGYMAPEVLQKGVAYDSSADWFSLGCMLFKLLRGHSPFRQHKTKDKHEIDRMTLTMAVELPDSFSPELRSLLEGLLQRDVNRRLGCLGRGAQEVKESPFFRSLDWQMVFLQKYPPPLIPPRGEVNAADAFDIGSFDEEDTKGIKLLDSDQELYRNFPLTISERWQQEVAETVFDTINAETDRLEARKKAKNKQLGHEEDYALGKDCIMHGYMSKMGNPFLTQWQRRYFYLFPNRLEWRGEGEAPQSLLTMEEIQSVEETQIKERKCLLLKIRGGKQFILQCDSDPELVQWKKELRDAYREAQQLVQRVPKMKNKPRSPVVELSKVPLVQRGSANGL
For experiment [5], the target named is Beta-2 adrenergic receptor (Homo sapiens) (UniProt P07550). Put plainly: beta2AR agonists driving receptor internalization, pilot screen, cell-based, FAP fluorogen, flow cytometry, validation set (AID 504459;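 active means percent response above 42, roughly 3 SD of non-fluorescent test compounds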;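 further: agonist-driven loss of surface beta2AR via internalization measured by FAP dye flow cytometry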). The note with it: Am2.2-beta2AR cells, FAP surface receptor flow cytometry; at 10 µM; stronger effect = higher value.
Beta-2 adrenergic receptor (Homo sapiens), sequence (P07550 whole entry, looked up): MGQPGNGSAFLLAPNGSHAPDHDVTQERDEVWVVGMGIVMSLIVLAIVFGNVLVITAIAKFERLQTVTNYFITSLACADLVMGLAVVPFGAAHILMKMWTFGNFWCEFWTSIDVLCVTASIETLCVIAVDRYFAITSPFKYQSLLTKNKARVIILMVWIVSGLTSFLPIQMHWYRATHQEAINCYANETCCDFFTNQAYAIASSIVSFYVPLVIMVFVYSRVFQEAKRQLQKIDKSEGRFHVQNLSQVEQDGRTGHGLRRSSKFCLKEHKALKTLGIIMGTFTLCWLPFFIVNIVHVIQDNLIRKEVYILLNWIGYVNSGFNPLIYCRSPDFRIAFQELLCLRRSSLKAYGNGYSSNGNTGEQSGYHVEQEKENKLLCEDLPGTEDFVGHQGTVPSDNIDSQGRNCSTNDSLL
Experiment [6] concerns the target AP-2 complex subunit beta (Homo sapiens) (UniProt P63010). Put plainly: inhibitors of arrestin peptide binding to AP2, pilot screen, biochemical, validation set, GST-AP2 beads, flow cytometry (AID 504541;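 active means inhibition above 54%, about 3 SD of non-fluorescent compounds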;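 further: AP2 carries R879A mutation and is captured from E. coli lysate; bead-bound FITC arrestin peptide fluorescence measuring arrestin peptide binding to AP2; 0% = DMSO wells and 100% = excess unlabeled arrestin peptide control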). The note with it: FITC arrestin peptide, at 10 µM, stronger effect = higher value, AP2 beta2 appendage fragment, R879A mutant.
Experiment [7] in a line: yeast V-ATPase proton transport modulators, S. cerevisiae, pHLuorin, HTS validation (AID 504600; in the data active means response above about 15%;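 further: plate controls were DMSO for no effect and reference compound for full effect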). The note with it: S. cerevisiae pHLuorin cytosolic pH, at 10 µM, stronger effect = higher value.
In experiment [8] the test system is anti-desmoglein-3 scFv antibody binding to human DSG3. Put plainly: inhibitors of anti-DSG3 scFv binding to DSG3, pilot screen, biochemical, validation compound set, bead-based, flow cytometry (AID 588368;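 active means binding below the plate cutoff, the plate median minus 3 SD, with a reading above zero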;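 further: signal is the median channel fluorescence of bead-bound GFP antibody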). The note with it: Protein G beads, DSG3-Fc, scFv-GFP binding, at 10 µM, stronger effect = lower value.
Experiment [9] in a line: inhibitors of fungal efflux pumps CDR1, CDR2, MDR1, pilot screen, validation compound set, multiplex, phenotypic (AID 588506).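 Further: Nile Red retained in cells so higher fluorescence means more efflux inhibition; 0 = negative control wells and 1 = enniatin B 25 µM full block.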 The note with it: S. cerevisiae pump-expressing triplex, Nile Red efflux flow cytometry; at 10 µM; stronger effect = higher value; the pumps come from Candida albicans.
In experiment [10] the target is ATP-binding cassette sub-family B member 6 (Homo sapiens) (UniProt Q9NP58). Put plainly: ABCB6 transporter inhibitors, pilot screen, K562-ABCB6 cells, flow cytometry, validation set (AID 588550;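 active means inhibition above the screen-wide mean plus 3 SD, about 51%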;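 further: 0% = DMSO wells and 100% = benzethonium chloride 70 µM positive control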). The note with it: K562-ABCB6 porphyrin accumulation, 1 h, at 10 µM, stronger effect = higher value.
ATP-binding cassette sub-family B member 6 (Homo sapiens), sequence (Q9NP58 whole entry, looked up): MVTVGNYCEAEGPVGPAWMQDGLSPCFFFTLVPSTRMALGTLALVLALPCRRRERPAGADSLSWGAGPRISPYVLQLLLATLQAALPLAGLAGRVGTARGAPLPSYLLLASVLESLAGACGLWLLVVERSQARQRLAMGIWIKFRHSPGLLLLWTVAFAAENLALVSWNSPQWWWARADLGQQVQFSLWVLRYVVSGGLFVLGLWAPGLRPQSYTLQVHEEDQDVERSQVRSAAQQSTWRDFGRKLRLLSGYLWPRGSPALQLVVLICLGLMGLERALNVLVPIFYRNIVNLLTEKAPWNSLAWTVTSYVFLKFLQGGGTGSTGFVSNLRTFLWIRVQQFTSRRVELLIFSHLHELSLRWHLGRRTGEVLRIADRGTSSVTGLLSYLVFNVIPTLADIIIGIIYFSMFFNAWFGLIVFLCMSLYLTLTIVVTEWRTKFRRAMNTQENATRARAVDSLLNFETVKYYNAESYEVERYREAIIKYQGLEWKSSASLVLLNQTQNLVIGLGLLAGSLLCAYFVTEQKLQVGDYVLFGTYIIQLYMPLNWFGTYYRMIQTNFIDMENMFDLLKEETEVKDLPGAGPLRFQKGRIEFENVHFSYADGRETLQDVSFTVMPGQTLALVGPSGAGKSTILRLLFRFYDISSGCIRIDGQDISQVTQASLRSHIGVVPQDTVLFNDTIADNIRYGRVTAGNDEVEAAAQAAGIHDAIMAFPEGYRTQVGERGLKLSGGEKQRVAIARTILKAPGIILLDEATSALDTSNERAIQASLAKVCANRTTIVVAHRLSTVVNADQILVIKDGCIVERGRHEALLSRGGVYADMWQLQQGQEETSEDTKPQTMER
Experiment [11] is described as follows: promoters of myeloid differentiation in arrested cells, primary screen, cell-based, GFP/MAC1 double positive, flow cytometry, validation set (AID 588685;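 active means differentiation response of at least 50%, scaled between solvent and reference control, from cells with both markers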;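 further: compound exposure lasts four days before antibody staining and flow analysis; 0% = DMSO wells and 100% = 5 µM fulvestrant positive control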). The note with it: ER-HoxA9 marrow cells, stronger effect = higher value, normalized: vehicle 0, fulvestrant 100.
Experiment [12] in a line: RPL19A-GFP modulators, yeast TOR pathway, confirmation, cell-based, S. cerevisiae, flow cytometry, cherry picks, mother/daughter gates (AID 2270;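 active means GFP response below 50% of the DMSO control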). The settings on record: S. cerevisiae RPL19A-GFP strain, 3 h, at 10 µM, stronger effect = lower value, 100 = same GFP as DMSO wells.
A short description of experiment [13]: LAP4-GFP expression modulators in yeast, confirmation, cell-based, cherry picks, flow cytometry, mother/daughter gates (AID 2271;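 active means GFP response above 150% of the DMSO control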;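 further: ratio of sample to DMSO plate mean so 100% equals DMSO level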). The settings on record: S. cerevisiae LAP4-GFP strain, 3 h, at 10 µM, stronger effect = higher value, 100 means same as DMSO control.
The nature of experiment [14]: modulators of MEP2-GFP levels in yeast, confirmation, S. cerevisiae, flow cytometry GFP, cherry picks (AID 2272;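 active means GFP response above 150% of the DMSO control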;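 further: ratio of well signal to plate DMSO mean so 100% equals DMSO level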). The note with it: S. cerevisiae MEP2-GFP strain, 3 h, at 10 µM, stronger effect = higher value.
A short description of experiment [15]: AGP1-GFP expression modulators, hit retest, confirmation, cell-based, flow cytometry, S. cerevisiae, cherry picks (AID 2273;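 active means GFP response above 150% of the DMSO level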;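 further: median GFP channel fluorescence over the whole cell population gate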). The note with it: S. cerevisiae AGP1-GFP strain, 3 h, at 10 µM.
A short description of experiment [16]: modulators of CIT2-GFP expression in yeast, confirmation, S. cerevisiae, GFP fusion, cherry picks, mother/daughter gates (AID 2274;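 active means GFP response above 150% of the DMSO level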). The settings on record: S. cerevisiae CIT2-GFP strain, flow cytometry, 3 h; at 10 µM; stronger effect = higher value.

Activity calls are given as the source filed them.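 How the source made its calls, unless noted: active means efflux inhibition above 0.42, the validation set average plus 4 SD; inconclusive means no clear call, values can overlap the other calls; inactive means the rest.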

AP-2 complex subunit beta (Homo sapiens), sequence (P63010 whole entry, looked up, the tested form may be a part, one chain of several): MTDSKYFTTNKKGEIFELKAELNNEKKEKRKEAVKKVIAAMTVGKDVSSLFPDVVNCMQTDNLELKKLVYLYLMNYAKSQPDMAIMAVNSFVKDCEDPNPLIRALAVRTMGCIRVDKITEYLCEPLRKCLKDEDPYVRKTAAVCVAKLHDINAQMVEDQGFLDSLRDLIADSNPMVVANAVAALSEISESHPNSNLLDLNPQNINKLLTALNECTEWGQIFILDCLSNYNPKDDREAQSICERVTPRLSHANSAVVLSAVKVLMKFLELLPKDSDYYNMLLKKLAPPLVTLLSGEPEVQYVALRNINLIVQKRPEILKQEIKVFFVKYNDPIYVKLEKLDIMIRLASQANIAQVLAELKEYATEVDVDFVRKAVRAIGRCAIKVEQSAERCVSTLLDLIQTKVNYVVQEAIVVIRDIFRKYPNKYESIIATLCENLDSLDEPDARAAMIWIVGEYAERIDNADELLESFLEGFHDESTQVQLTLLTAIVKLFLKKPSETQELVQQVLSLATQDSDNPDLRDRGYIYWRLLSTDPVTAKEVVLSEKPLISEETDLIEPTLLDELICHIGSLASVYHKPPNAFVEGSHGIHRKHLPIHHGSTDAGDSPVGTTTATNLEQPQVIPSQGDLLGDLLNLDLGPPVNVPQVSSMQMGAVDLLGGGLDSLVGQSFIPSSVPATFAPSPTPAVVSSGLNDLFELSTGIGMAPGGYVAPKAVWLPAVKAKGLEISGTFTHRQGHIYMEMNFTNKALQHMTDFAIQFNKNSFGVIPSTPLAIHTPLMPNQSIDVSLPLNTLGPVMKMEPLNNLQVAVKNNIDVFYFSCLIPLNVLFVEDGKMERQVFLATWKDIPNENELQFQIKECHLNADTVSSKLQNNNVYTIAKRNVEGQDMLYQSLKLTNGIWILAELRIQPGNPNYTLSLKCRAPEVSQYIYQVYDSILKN

As to `COc1ccc(CCN=C(N)C(C)c2ccccc2)cc1OC` (configuration not stated), the double positive events in experiment [1] stood at 62.6%. Further, the vesicle binding response in experiment [1] is 238% (inactive). The inhibition is 5.69% (inactive) in [2], -6.07% (inactive) in [6] and 5% (inactive) in experiment [10]. Moreover, in experiment [3], the superoxide response (% of plate) was 93.8% (inactive). For the same molecule, the aptamer binding inhibition in [4] is 4% (inactive). Moreover, the response in [5] was -11.2% (inactive); in [7], -1.3% (inactive). Moreover, the binding (% of control) in [8] was 97.3% (inactive). Further, the efflux inhibition (fraction of control) in experiment [9] was -0.04 (inactive). Further, the differentiation response in [11] is 7.82% (inactive).
As for `Cc1nc2ccc(Br)cn2c1NC(C)(C)C`, the figures for the GFP response vs DMSO in [12] and in experiment [14] were 98.4% (inactive) and 100% (inactive), respectively. In addition, the GFP response relative to DMSO in [13] is 96.2% (inactive). The GFP response, % of DMSO in experiment [15] is 97.6% (inactive); in experiment [16] it was 102% (inactive).
Regarding `O=C(NCCc1cccc(F)c1)[C@@H]1CSC2c3ccccc3C(=O)N21` (some centres not stated), the double positive events in experiment [1] amounted to 63.2%. In addition, the vesicle binding response in [1] is 251% (inactive). For the same molecule, the inhibition is 5.03% (inactive) in experiment [2], -1.7% (inactive) in experiment [6] and 7% (inactive) in experiment [10]. Moreover, the superoxide response (% of plate) in [3] is 97.1% (inactive). For the same molecule, the aptamer binding inhibition in experiment [4] is 5% (inactive). In addition, the response in [5] was 1.99% (inactive); in experiment [7], 0.26% (inactive). Further, the binding (% of control) in experiment [8] was 101% (inactive). Moreover, the efflux inhibition (fraction of control) in experiment [9] was 0.12 (inactive). Further, the differentiation response in experiment [11] was 2.4% (inactive).
On to `Fc1ccc(C2Nc3cccc4cccc(c34)N2)cc1`, for which the GFP response vs DMSO was 98.2% (inactive) in experiment [12] and 97.8% (inactive) in experiment [14]. The GFP response relative to DMSO in experiment [13] was 106% (inactive). For the same molecule, the GFP response, % of DMSO in experiment [15] is 95.4% (inactive); in experiment [16], 97.8% (inactive).
As for `CC(C)c1ccc2[nH]c3c(c2c1)CCCC3=O`, the double positive events in [1] came to 59.4%. Besides, in [1], the vesicle binding response was 113% (inactive). The values for the inhibition in [2], in experiment [6] and in experiment [10] were 4.27% (inactive), 0.1% (inactive) and 27% (inactive), respectively. Moreover, in experiment [3], the superoxide response (% of plate) was 97.7% (inactive). In addition, the aptamer binding inhibition in [4] is 2% (inactive). Moreover, the response in experiment [5] is 11.3% (inactive); in [7], 1.31% (inactive). In addition, the binding (% of control) in experiment [8] was 102% (inactive). In experiment [9], the efflux inhibition (fraction of control) was 0.04 (inactive). Moreover, the differentiation response in experiment [11] is -1.65% (inactive).
Take `CC(=O)N(CCC1(C(C)C)CCOC(C)(C)C1)Cc1ccco1` (configuration not stated): the double positive events in [1] was found to be 64.3%. Also, in experiment [1], the vesicle binding response is 276% (inactive). The inhibition was -16.8% (inactive) in experiment [2], 0.1% (inactive) in experiment [6] and 11% (inactive) in experiment [10]. In experiment [3], the superoxide response (% of plate) was 94.3% (inactive). The aptamer binding inhibition in experiment [4] is -4% (inactive). Also, the figures for the response in experiment [5] and in experiment [7] were 3.66% (inactive) and -0.44% (inactive), respectively. The binding (% of control) in experiment [8] is 105% (inactive). Also, the efflux inhibition (fraction of control) in [9] is -0.09 (inactive). In addition, the differentiation response in experiment [11] is 12.3% (inactive).
`Cc1cccc(N2C(=O)C3C(c4ccccc4)OC4(C(=O)c5ccccc5C4=O)C3C2=O)c1` (configuration not stated) came in with a double positive events in experiment [1] of 56.8%. Also, the vesicle binding response in experiment [1] is 143% (inactive). Also, the inhibition is -5.89% (inactive) in [2], 6.34% (inactive) in [6] and 5% (inactive) in [10]. Besides, in experiment [3], the superoxide response (% of plate) is 110% (inactive). In addition, the aptamer binding inhibition in experiment [4] is 3% (inactive). Moreover, the response in experiment [5] was 1.5% (inactive); in experiment [7] it was -0.37% (inactive). Moreover, the binding (% of control) in [8] is 104% (inactive). For the same molecule, the efflux inhibition (fraction of control) in [9] is 0.33 (inactive). Moreover, the differentiation response in experiment [11] was -12% (inactive).
On to `C/C(NC(=O)c1cccs1)=C1\C(=O)C[C@@H]2[C@H]1C2(C)C`, for which, in experiment [1], the double positive events is 56.1%. Besides, the vesicle binding response in experiment [1] is 193% (inactive). The figures for the inhibition in experiment [2], in experiment [6] and in experiment [10] were 0.59% (inactive), -13% (inactive) and 9% (inactive), respectively. In experiment [3], the superoxide response (% of plate) was 102% (inactive). The aptamer binding inhibition in experiment [4] was -8% (inactive). Besides, the response is -39.8% (inactive) in experiment [5] and -6.85% (inactive) in experiment [7]. The binding (% of control) in experiment [8] was 105% (inactive). Besides, in experiment [9], the efflux inhibition (fraction of control) was -0.04 (inactive). For the same molecule, the differentiation response in experiment [11] was -11.9% (inactive).
